# Screens: PubChem, National Center for Advancing Translational Sciences (NCATS)
# CXXC DNA block: qHTS Fluorescence Polarization Assay for Inhibitors of MLL CXXC domain - DNA interaction; Potency, µM (highest dose often 115 µM), for inactives: at the top dose activity change, negative = inhibition, usual class: inhibitors; Histone-lysine N-methyltransferase 2A (Homo sapiens), Q03164; MLL-CXXC / FITC-HOXA9 DNA fluorescence polarization; 290,000 tested, 0.037% active; active means well fitted inhibition curve with a large enough effect in the polarisation, with a control signal flat, not every such curve was filed as active; inconclusive means small, poorly fitted or top-dose-only effect, or effect the other way, or a change in a side signal; inactive means no such curve, though single readings can be large or run the other way; the % refers to the polarisation; further: potency means the concentration at half of the fitted maximal effect
#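 Purified MLL-CXXC (added from a 7 uM solution) was preincubated 5 min at ambient with pinned compounds in 50 mM Tris-HCl pH 7.5, 50 mM NaCl, 1 mM DTT, 0.05% BSA. Fluorescein-labeled HOX-A9 DNA (50 nM solution) followed, 30 min, then polarization read.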
# LDHA block: qHTS assay for inhibitors of human lactate dehydrogenase. AID 1347041, 2019. L-lactate dehydrogenase A chain (Homo sapiens), P00338. purified LDHA, NADH/diaphorase-resazurin fluorescence; stronger effect = lower value. activity change, % (values are at about 110 or 230 µM). 480,000 tested, 0.15% active; in the data active means activity change below about -30%; inconclusive means mostly about -25% to -30%;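 further: plate controls were DMSO wells for no effect and wells without enzyme for full effect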
#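 Human LDH5 (2 nM) was incubated with 0.06 mM NADH and 0.2 mM pyruvate for 5 min at room temperature in Tris pH 7.4. Remaining NADH was coupled through diaphorase/resazurin, and resorufin fluorescence was read at 0 and 20 min.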
# pAkt inh: HTS Assay for Inhibitors of Akt Phophorylation: Primary Screen; Neuro2A IGF-stimulated pAkt S473 HTRF, 20 min; stronger effect = lower value; AID 651550, 2012; 360,000 tested, 0.32% active; activity change, % for hits at 50 µM; in the data active means activity change below about -80%; inconclusive means mostly about -51% to -80%; further: on the % scale 0 is the no-effect control and ±100 the full control effect
#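 Single-point screen (50 µM final compound) in Neuro2A cells stimulated 20 min with 6 nM IGF at 37 deg C. After lysis, Ser473-phosphorylated Akt read by HTRF (ex 330 nm, em 615/665 nm) as the 665/615 ratio.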
# Menin-MLL FL inh: qHTS Assay for Inhibitors Targeting the Menin-MLL Interaction in MLL Related Leukemias: Competition With Fluorescein Labeled MLL-derived Peptide; 290,000 tested, under 10 active; Fluorescence polarization, fluorescein-MLL peptide displacement from menin; FP activity change, % at 61.4 µM; active means well fitted curve in the direction sought with a large enough effect in the polarisation, not every such curve was filed as active; inconclusive means small, poorly fitted or top-dose-only effect, or effect the other way, or a change in a side signal; inactive means no such curve, though single readings can be large or run the other way; the % refers to the polarisation; further: % of control where 0% means no effect
# Menin-MLL TR inh: qHTS Assay for Inhibitors Targeting the Menin-MLL Interaction in MLL Related Leukemias: Competition With Texas Red Labeled MLL-derived Mutant Peptide. Menin + Texas Red MLL mutant peptide, fluorescence polarization. 270,000 tested, 0.23% active. O00255. AID 1768, 2009. Potency, µM (series often up to 61.6 µM), without a hit: at the top dose FP activity change, negative = inhibition, usual class: inhibitors; active means well fitted inhibition curve with a large enough effect in the polarisation, with a control signal flat, not every such curve was filed as active; inconclusive means small, poorly fitted or top-dose-only effect, or effect the other way, or a change in a side signal; inactive means no such curve, though single readings can be large or run the other way; the % refers to the polarisation; further: potency means the concentration at half of the fitted maximal effect; % of control where 0% means no effect
# Target sequence (O00255 whole entry, looked up): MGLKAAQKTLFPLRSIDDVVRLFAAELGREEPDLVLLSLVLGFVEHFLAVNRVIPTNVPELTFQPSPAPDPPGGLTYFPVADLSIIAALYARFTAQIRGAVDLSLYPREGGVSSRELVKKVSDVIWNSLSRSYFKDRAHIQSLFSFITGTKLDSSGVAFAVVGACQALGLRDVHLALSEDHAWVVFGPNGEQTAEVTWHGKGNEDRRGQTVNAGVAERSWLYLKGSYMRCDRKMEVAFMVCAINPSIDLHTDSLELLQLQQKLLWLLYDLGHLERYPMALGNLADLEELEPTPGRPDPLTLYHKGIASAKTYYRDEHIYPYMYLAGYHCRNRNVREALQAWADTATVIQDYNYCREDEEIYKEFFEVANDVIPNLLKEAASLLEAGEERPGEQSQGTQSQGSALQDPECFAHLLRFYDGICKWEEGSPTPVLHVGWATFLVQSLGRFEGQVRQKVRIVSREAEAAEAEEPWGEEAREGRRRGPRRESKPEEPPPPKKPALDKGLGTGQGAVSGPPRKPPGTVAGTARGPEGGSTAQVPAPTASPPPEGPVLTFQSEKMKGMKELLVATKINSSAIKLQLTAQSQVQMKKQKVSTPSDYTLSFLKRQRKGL
# mIDH1 inhibitor: qHTS for Inhibitors of mutant isocitrate dehydrogenase 1 (IDH1): qHTS; IDH1-R132H enzyme, NADPH consumption, diaphorase/resazurin fluorescence; Potency, µM (doses to about 76.6 µM), without a hit: top-dose activity change, negative = inhibition, actives largely listed as inhibitors; 390,000 tested, 0.093% active; AID 602179, 2012; further: potency means the concentration at half of the fitted maximal effect; on the % scale 0 is the no-effect control and ±100 the full control effect; nearly all actives have a fitted effect of over 65% in size
#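 IDH1-R132H (0.5 ug/mL dispensed) in pH 7.5 Tris buffer was preincubated 30 min with compound, then given a substrate mix of 0.016 mM NADPH and 2 mM alpha-KG for 80 min at room temperature; remaining NADPH was read by diaphorase/resazurin fluorescence.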
# MLL CXXC FP-Fl: qHTS Fluorescence Polarization (FP) Assay for Inhibitors of MLL CXXC domain - DNA interaction: Fluorescein FP | shares compounds with CXXC DNA block | 200 tested, 70% active | Potency, µM (series often up to 345 µM), inactives show at the highest dose activity change, negative = inhibition, usual class: inhibitors | MLL CXXC-DNA binding, fluorescein FP; further: potency means the concentration at half of the fitted maximal effect; nearly all actives have a fitted effect of over 80% in size
# MLL CXXC TxRed: qHTS Fluorescence Polarization (FP) Assay for Inhibitors of MLL CXXC domain - DNA interaction: Texas Red FP | 200 tested, 40% active | Potency, µM (top dose mostly 345 µM), for the others: top-dose activity change, negative = inhibition, usual class: inhibitors | MLL CXXC-DNA binding, Texas Red fluorescence polarization | shares compounds with CXXC DNA block; further: potency means the concentration at half of the fitted maximal effect; on the % scale 0 is the no-effect control and ±100 the full control effect; nearly all actives have a fitted effect of over 75% in size
# MLL CXXC HTRF: qHTS Fluorescence Polarization (FP) Assay for Inhibitors of MLL CXXC domain - DNA interaction: HTRF Assay. 210 tested, 30% active. MLL CXXC-DNA binding, HTRF, biochemical. Potency, µM (top dose mostly 172 µM), for the others: at the top dose activity change, negative = inhibition, actives largely listed as inhibitors. shares compounds with CXXC DNA block; further: on the % scale 0 is the no-effect control and ±100 the full control effect; nearly all actives have a fitted effect of over 80% in size
# IDH1 autofl: qHTS for Inhibitors of mutant isocitrate dehydrogenase 1 (IDH1): Cherrypicks Autofluorescence Interference | shares compounds with mIDH1 inhibitor | Resorufin detection reagent fluorescence interference, cell-free | inhibition of signal, % at 51.2 µM | 750 tested, under 10 active | AID 623980, 2012;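 further: 0% = wells with normal resorufin and full inhibition = wells lacking resorufin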
# WT IDH1 inh: qHTS for Inhibitors of mutant isocitrate dehydrogenase 1 (IDH1): Cherrypicks in WT IDH1; Potency, µM (series often up to 115 µM), for the others: top-dose activity change, negative = inhibition, most hits filed as inhibitors; AID 623995, 2012; 750 tested, 9% active; WT IDH1 enzyme, NADPH diaphorase/resazurin fluorescence; shares compounds with mIDH1 inhibitor;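 further: potency means the concentration at half of the fitted maximal effect; 0% = full WT IDH1 enzyme control and full inhibition = no enzyme wells; nearly all actives have a fitted effect of over 55% in size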
# mIDH1 confirm: qHTS for Inhibitors of mutant isocitrate dehydrogenase 1 (IDH1): Confirmation of Cherrypicks; Potency, µM (series often up to 76.6 µM), without a hit: at the top dose activity change, negative = inhibition, hits mostly inhibitors; IDH1 R132H enzyme, NADPH diaphorase/resazurin fluorescence; 750 tested, 83% active; shares compounds with mIDH1 inhibitor; AID 624002, 2012; further: potency means the concentration at half of the fitted maximal effect; nearly all actives have a fitted effect of over 50% in size
# An asterisk follows results filed as active; i = inactive; u = inconclusive; x = no result shown. Compounds with a hit are over-represented: about 0.54% of the library has one in this group of screens. Unless noted, the call rests on the fitted dose curve; in most records, active means well fitted curve in the direction sought with a large enough effect; inconclusive means small, poorly fitted or top-dose-only effect, or another doubt; inactive means no such curve, though single readings can be large; an effect the other way counts as inactive or inconclusive.
SMILES,CXXC DNA block,LDHA block,pAkt inh,Menin-MLL FL inh,Menin-MLL TR inh,mIDH1 inhibitor,IDH1 autofl,WT IDH1 inh,mIDH1 confirm,others
CNC(=O)/C(C#N)=C/c1c(N(Cc2ccccc2)Cc2ccccc2)nc2c(C)cccn2c1=O,11%,-6,i,2,-9%,52µM*,-1,2%,14µM*,
Cc1cccc(-c2nc3n(CC(=O)N4CCC(C)CC4)c(C)cc(=O)n3n2)c1,x,7,x,x,x,x,x,x,x,
Cc1cc(NC(=O)c2nn(C)c(=O)c3ccccc23)ccc1Br,x,-6,x,x,x,x,x,x,x,
CC(=O)N1c2ccc(Cl)cc2C2C=CCC2C1c1cccc2ccccc12 (configuration not stated),0%,1,i,8,5%,15µM*,11,40µM*,6.3µM*,
CC1=NN(c2ccc(Br)cc2)C(=O)/C1=C/c1ccc(-c2ccccc2C(=O)O)o1,u,-1,i,2,u,-3%,x,x,x,MLL CXXC FP-Fl=113µM*;MLL CXXC TxRed=89µM*;MLL CXXC HTRF=51%
COc1cc(/C=C2\SC(=S)NC2=O)ccc1OS(=O)(=O)c1ccccc1,0%,x,x,u,u,x,x,x,x,
COc1ccc(OC)c(-c2csc(NC(=O)C3COc4ccccc4O3)n2)c1 (configuration not stated),15%,-5,i,-4,-26%,1%,x,x,x,
CCN(CCO)c1ncnc2c1sc1nc(C(C)C)c3c(c12)CC(C)(C)OC3,-3%,5,i,4,-5%,u,-13,7.1µM*,6.3µM*,
CC(=O)Nc1ccc(CNC2CCCC(C)C2C)cc1 (configuration not stated),x,1,x,x,x,x,x,x,x,
COCCn1cnnc1SCCOc1ccc(Cl)cc1,x,-3,x,x,x,x,x,x,x,
CC(C)CNS(=O)(=O)c1ccc(OCC(=O)Nc2ccc(F)cc2F)cc1,-5%,-1,i,-3,-12%,3%,x,x,x,
CCOC(=O)c1ccc(N2C(=O)c3n[nH]c(-c4ccco4)c3C2c2ccc(O)c(OC)c2)cc1 (configuration not stated),x,5,x,x,x,u,3,-7%,20µM*,
O=C(CNC(=O)c1ccccn1)Nc1cccc2c(=O)[nH][nH]c(=O)c12,x,5,x,x,x,x,x,x,x,
O=C(NC1CCCC1)C(c1ccco1)N(C(=O)c1ccco1)c1ccccc1 (configuration not stated),25%,-2,i,x,x,u,-1,3%,40µM*,
O=S(=O)(c1ccc(NC(=S)N/N=C/c2ccc(Oc3ccccc3)cc2)cc1)N1CCOCC1,-6%,-9,i,0,u,u,-1,-5%,-22%,
Cc1cc(C)cc(OCC(=O)OCC(=O)c2ccc3c(c2)OCO3)c1,x,6,x,x,x,x,x,x,x,
CCc1nn2c(=O)cc(CNc3ccc4c(c3)OCCCO4)nc2s1,x,-3,x,x,x,x,x,x,x,
CC(C)=CCc1c2c(c3occ(-c4ccc(O)c(O)c4)c(=O)c3c1O)C=CC(C)(C)O2,x,-2,i,-1,u,52µM*,0,-12%,45µM*,
CCOc1cccc2cc(-c3nc(-c4ccc(F)cc4)no3)c(=O)oc12,x,2,x,x,x,x,x,x,x,
O=C(NCCSCc1cccs1)C1CCC1,x,0,x,x,x,x,x,x,x,
Cn1c(=O)c2c(nc(N3CCOCC3)n2CC(=O)C23CC4CC(CC(C4)C2)C3)n(C)c1=O,11%,-3,i,2,-11%,4%,x,x,x,
O=C(NCCc1nc(-c2ccccc2)no1)c1cc(=O)c2ccc(Br)cc2o1,x,-23,x,x,x,x,x,x,x,
CC(CCc1ccccc1)NC(=O)COC(=O)c1ccc(S(C)(=O)=O)c([N+](=O)[O-])c1 (configuration not stated),3%,-4,i,0,6%,u,-3,2%,u,
COc1cc(N(C(=O)Cc2cccs2)C(C(=O)NC2CCCCC2)c2ccc(C)cc2)ccc1-n1cnnn1 (configuration not stated),14%,0,i,-1,6%,23µM*,-6,0%,7.1µM*,
